Source: PubChem BioAssay (National Center for Advancing Translational Sciences (NCATS))
Shiga toxin inh = blocks Shiga toxin action in Vero cells | Vero cells, Shiga toxin protein synthesis inhibition reporter | inhibition, % at 38.7 µM | 290,000 tested, 9.2% active | AID 2315; in the data active = inhibition mostly above about 28%, no sharp cut-off; inactive = mostly below about 43%; also: 0% is about no effect
FMDV inh = antivirals against foot and mouth disease virus | FMDV antiviral cell-based qHTS | Potency, µM (top dose mostly 57.9 µM), without a hit: at the highest dose activity change, negative = inhibition, hits mostly inhibitors | 410,000 tested, 1.2% active | AID 1159524; calls by dose curve; tested in HEK293T cells; also: read-out not given here; potency is read from the fitted curve at half-maximal effect; % is scaled to controls: 0 for no effect and ±100 for the full control effect; nearly all actives have a fitted effect of over 45% in size
Sm TGR block = inhibitors of Schistosoma mansoni thioredoxin glutathione reductase. Q962Y6. purified TGR, DTNB reduction, TNB absorbance 405 nm. Potency, µM (series often up to 114 µM), for inactives: at the top dose activity change, negative = inhibition, usual class: inhibitors. 360,000 tested, 3% active. AID 485364; active = well fitted inhibition curve with a large enough effect; inconclusive = small, poorly fitted or top-dose-only effect; inactive = no such curve, though single readings can be large or run the other way; also: potency is read from the fitted curve at half-maximal effect; % is scaled to controls: 0 for no effect and ±100 for the full control effect; nearly all actives have a fitted effect of over 60% in size
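First, TGR (20 nM dispensed) and NADPH were mixed with compound. Second, a 15 min room-temperature incubation followed. Third, further NADPH and then DTNB were added to start the reaction. Finally, TNB absorbance was monitored kinetically.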
Cycloheximide cs = counter-screen hit for Shiga toxin inhibitors, cycloheximide; cell reporter, cycloheximide protein synthesis inhibition counterscreen; max response, %; 300,000 tested, 12% active; in the data active = max response mostly above about 13%, no sharp cut-off; inactive = mostly below about 14%; also: read at 38.3 µM for the half of the compounds with a filed dose; 0% is about no effect
Active calls of the source: *; ? = inconclusive; nt = no result shown; ! = not confirmed by another sample; [ ] = another dose, or the depositor's remark. In the library only some 12% were active in any assay of this set; here they are far more common.

SMILES	Shiga toxin inh	FMDV inh	Sm TGR block	Cycloheximide cs
O=C(N/N=C/c1cccnc1)c1cc(O)c(O)c(O)c1	2.2	11.6%	-32.3%	-1.0
O=C(c1cc(-c2cccs2)on1)N1CCc2ccccc2C1	47.0*	54.6%	0.0%	18.3
CCCCN(C(=O)CCn1c(=O)oc2ccccc21)c1ccccc1	-3.3	-0.1%	25.1µM*!	-1.3
COC(=O)c1c(NC(=O)c2cc3nc(-c4ccc(Br)cc4)cc(C(F)(F)F)n3n2)sc2c1CCCC2	nt	7.0%	0.9%	nt
COc1ccc(/C(O)=C2/C(=O)C(=O)N(CCN(C)C)C2c2ccccn2)cc1OC (stereo unspecified)	-5.8	9.3%	12.6µM*	5.7
CC1(C)CC(/C=C/c2ccccc2)=Nc2ccccc2N1	83.3*	0.0%	4.9%	52.3*
Clc1cccc(N/N=C(\Cc2nc3ccccc3[nH]2)c2ccccc2)c1	54.1*	?	-8.3%	21.2*
COc1ccccc1N=Cc1c(C)[nH]n(-c2ccc(C)cc2C)c1=O	-8.6	?	39.8µM*	-2.2
Cc1ccc(C(=O)Nc2ccc(N3CCN(C)CC3)nc2)cc1	41.3	17.6%	-11.0%	32.1*
O=C(/C=C/c1ccco1)Nc1ccc2c(c1)OCO2	113.3*	5.4%	14.1µM*	38.3*
COc1ccccc1OCCOCCOc1ccc(C)cc1Br	-5.7	-10.4%	-10.3%	0.8
Cn1c(=O)c2c(ncn2CC(=O)Nc2nc3ccc(F)cc3s2)n(C)c1=O	31.1	11.0%	-18.8%	12.9*
Cc1csc2nc(CCNS(=O)(=O)c3ccc(F)cc3)cn12	nt	-6.3%	-2.6%	nt
O=C(CC(c1cccs1)S(=O)(=O)c1ccccc1)c1ccc(F)cc1 (stereo unspecified)	33.1*	-20.4%	5.7%	51.9*
COc1ccc(OC)c(CNC(=O)CCCn2nc(C)c3c(C)n(-c4ccc(C)cc4)nc3c2=O)c1	nt	-18.9%	-11.7%	nt
COc1ccc(CCN2C(=O)CC(NC34CC5CC(CC(C5)C3)C4)C2=O)cc1OC (stereo unspecified)	-17.2	?	39.8µM*	3.5
CSc1nnc(CCNC(=O)OC(C)(C)C)o1	54.1*	6.7%	16.2%	13.0
Cc1ccc(S(=O)(=O)NCC2CCC(C(=O)NCc3ccc(F)cc3)CC2)cc1 (stereo unspecified)	nt	-5.6%	2.1%	nt
Cc1ccccc1OCCn1c(=N)n(C(C)C)c2ccccc21	nt	?	-5.7%	nt
COc1cccc(-n2nnnc2SCC(=O)Nc2ccccc2OC)c1	-5.8	-10.7%	-20.9%	-0.7
Cc1ccc(NC(=O)CSc2ccc(-c3ccco3)nn2)cc1	10.9	-26.5%	10µM*	8.7
Cc1ccsc1C(=O)OCc1csc(-c2ccccc2)n1	102.3*	-52.2%	1.5%	25.8*
CCOC(=O)CCC(=O)NCc1ccc2c(c1)cc(C)n2C	-25.9	-9.2%	0.0%	0.6
N#Cc1ccccc1CN1C(=O)c2ccccc2Sc2ccc(C(=O)OCc3ccco3)cc21	nt	11.2%	-30.0%	nt
O=C(Nc1ccc(F)cc1F)c1ccc(-n2cccn2)nc1	17.6	-6.8%	5.4%	15.7*
SMILES	Shiga toxin inh	FMDV inh	Sm TGR block	Cycloheximide cs
Cn1c(=O)c2[nH]c(Cc3cccc(O)c3)nc2n(C)c1=O	nt	-9.1%	nt	nt
COc1ccc(-c2cc(C(=O)N3CCc4c(cnc(C)c4CNC(=O)c4ccsc4)C3)[nH]n2)cc1	nt	-13.5%	nt	nt
CCc1nc(C)cc2c1sc1ccccc12	38.0	0.0%	-19.9%	19.2*
CC(C)(C)n1c(O)c2ccc(C(=O)N=NC(=O)c3ccccc3)cc2c1O	32.6	-6.4%	3.4%	26.8*
CCOC(=O)c1ccc(NC(=O)CN2c3ccccc3S(=O)(=O)c3ccccc32)cc1	nt	-9.6%	2.5%	nt
CC(=O)c1ccc2c(c1)N(C)c1ccccc1S2	15.4*	-5.5%	-23.5%	15.2*
CCOc1ccc(N2C(=O)CC(NCC#N)C2=O)cc1 (stereo unspecified)	4.2	-17.1%	2.82µM*	-2.6
COc1ccc(C(=O)Nc2ccc(N3CCN(C)CC3)cc2)cc1[N+](=O)[O-]	10.5	8.4%	8.4%	0.5
COc1ccc(N2CCN(C(c3cc4cc(C)ccc4[nH]c3=O)c3nnnn3Cc3ccccc3)CC2)cc1 (stereo unspecified)	-3.8	-3.4%	?	-0.6
CC(=O)Nc1ccc(NC(=O)N2CCCCC2)cc1	13.3	-7.2%	-2.4%	6.3
Cc1ccc(C(=O)Cn2cnc3ccccc3c2=O)cc1C	104.1*	36.4%	1.5%	64.2*
CCOC(=O)C1CCN(C(=O)CN2c3ccc(C(C)C)cc3-c3ccccc3S2(=O)=O)CC1	nt	72.8%	0.1%	nt
S=C(Nc1ccc2c(c1)OCO2)Nc1ccc2c(c1)OCO2	66.3*	60.0%	-16.7%	54.5*
O=C(/C=C/c1ccc(Cl)cc1Cl)n1cccn1	-3.2	7.2%	-27.6%	9.2
CN1CCN(c2ccccc2NC(=O)c2ccc3c(c2)OCCO3)CC1	11.1	20.0%	1.7%	-0.5
Cc1ccc(NCCC(=O)c2cccc([N+](=O)[O-])c2)c(C)c1	0.0	63.7%	0.501µM*	35.0*
Cc1nc2ccccc2c2nc(N)nn12	0.7	-14.3%	-15.7%	11.0
Cc1ccc2onc(CNC(=O)N3CCN(c4cc(Cl)ccc4C)CC3)c2c1	nt	-2.4%	-0.5%	nt
O=C(O/N=C1\CCCc2ccccc21)C1CC1	-8.1	-17.9%	-0.4%	-1.4
Oc1ccc(/C=N/N=C/c2ccc(O)c(O)c2)cc1O	21.0*	4.2%	?	22.6*
COc1ccc(OC)c(Cc2nnc(CCC(=O)N3CCCCC3c3nccs3)o2)c1 (stereo unspecified)	87.5*	60.9%	?	42.7*
CCOC(=O)c1c(C)oc2c1C(=O)c1ccccc1C2=O	49.5*	-20.7%	-19.4%	29.6*
COc1ccc(C(=O)Nc2nnc(C(C)C)s2)cc1OC	nt	28.7%	10.3%	nt
COC(=O)C1=C(C)N(c2cc(C)cc(C)c2)/C(=C/c2ccc(O)cc2)C1=O	4.0	?	-19.8%	3.3
O=C(Cn1cnc2ccccc2c1=O)c1ccc2c(c1)OCCO2	70.0*	20.7%	-27.4%	49.6*
SMILES	Shiga toxin inh	FMDV inh	Sm TGR block	Cycloheximide cs
Cc1ccc(S(=O)(=O)Cn2nnnc2C(c2ccccc2)N2CCN(c3ccccc3)CC2)cc1 (stereo unspecified)	-2.7	3.4%	-34.8%	-3.5
C[n+]1nc(Nc2cccc3ccccc23)sc1-c1ccc(C(=O)O)cc1	35.4*	nt	-15.1%	17.5*
CCOC(=O)c1cn2nc(Oc3ccccc3)ccc2n1	92.7*	10.8%	8.8%	71.5*
O=c1cc(N=Nc2ccc(Cl)cc2)[nH]c(=O)[nH]1	-10.6	25.1µM*	?	-1.5
COc1ccc(C(=O)NC(=S)Nc2ccc(N3CCN(C(C)=O)CC3)cc2)cc1[N+](=O)[O-]	-6.8	-26.5%	8.91µM*	-4.3
COc1ccc(-c2cn3nc(N4CCCC(C(=O)NCc5ccccc5C)C4)sc3n2)cc1 (stereo unspecified)	nt	-3.1%	1.8%	nt
